{"source": "PubChem BioAssay AID623892", "about": "(Vanderbilt Specialized Chemistry Center, 2012)", "biological_target": "Metabotropic glutamate receptor 8 (Rattus norvegicus) (UniProt P70579)", "sequence (P70579 whole entry, looked up)": "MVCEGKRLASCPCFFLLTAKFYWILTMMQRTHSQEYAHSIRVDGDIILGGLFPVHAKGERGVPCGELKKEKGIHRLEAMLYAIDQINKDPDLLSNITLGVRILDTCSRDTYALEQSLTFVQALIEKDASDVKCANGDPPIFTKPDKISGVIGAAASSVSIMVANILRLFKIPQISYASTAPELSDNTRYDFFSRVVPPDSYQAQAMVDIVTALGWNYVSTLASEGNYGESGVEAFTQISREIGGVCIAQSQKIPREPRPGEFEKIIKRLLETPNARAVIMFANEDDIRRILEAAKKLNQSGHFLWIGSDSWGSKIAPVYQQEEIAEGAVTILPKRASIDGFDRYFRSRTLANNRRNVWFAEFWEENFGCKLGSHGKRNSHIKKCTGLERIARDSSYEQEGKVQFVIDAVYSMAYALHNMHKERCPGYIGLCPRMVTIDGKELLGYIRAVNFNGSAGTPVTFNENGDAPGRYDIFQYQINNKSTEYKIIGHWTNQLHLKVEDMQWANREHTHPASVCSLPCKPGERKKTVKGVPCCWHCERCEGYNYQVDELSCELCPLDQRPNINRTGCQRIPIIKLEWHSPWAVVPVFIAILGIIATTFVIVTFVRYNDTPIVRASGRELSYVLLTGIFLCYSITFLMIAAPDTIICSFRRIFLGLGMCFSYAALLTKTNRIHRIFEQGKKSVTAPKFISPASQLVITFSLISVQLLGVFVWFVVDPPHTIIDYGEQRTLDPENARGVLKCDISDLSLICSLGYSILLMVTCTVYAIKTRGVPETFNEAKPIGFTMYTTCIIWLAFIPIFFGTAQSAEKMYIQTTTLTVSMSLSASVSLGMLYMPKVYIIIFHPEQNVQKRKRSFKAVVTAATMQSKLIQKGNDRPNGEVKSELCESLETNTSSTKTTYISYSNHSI", "assay": "off-target activity at rat mGlu8, profiling panel, selectivity assay for mGlu4 lead optimization, cell-based, thallium flux (AID 623892)", "conditions": "HEK cells rat mGlu8, thallium flux, at 10 µM", "note": "Values without a mark were called inactive.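 The calls were made as follows: active = potentiator with a glutamate EC50 fold shift of at least 2, or antagonist at 0.5 or below; inactive = fold shift between 0.5 and 2.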"}
{"compound": "O=C(Nc1cccc(Cl)c1)c1ccccn1", "values": [{"measurement": "fold shift of glutamate EC50", "result": 1.47}]}
